sPLA2-III inh = human group III sPLA2 inhibitors, primary screen, biochemical, QFRET, BODIPY PC-A2 liposome substrate; QFRET BODIPY PC-A2 liposome hydrolysis, fluorescence; inhibition, % at 12.2 µM; 370,000 compounds, 0.56% hits;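 active = inhibition above mean plus 3 SD of compounds lying within the high and low control bounds, cut at about 19% in these data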
ARNT TACC3 PPI = disruptors of ARNT/TACC3 protein interaction, primary screen, biochemical, AlphaScreen, single concentration. Transforming acidic coiled-coil-containing protein 3 (Homo sapiens), Q9Y6A5. AlphaScreen His-ARNT PAS-B/GST-TACC3 binding, luminescence; TACC3 fragment carries E629A point mutation. inhibition, % at 9.99 µM. 390,000 compounds, 0.66% hits. AID 623870, 2012;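 active = mean inhibition of replicates at least 50% and at least half of replicates each reaching 50%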
AI-2 QS mod = Vibrio harveyi AI-2 quorum sensing modulators, primary screen, JMH597 strain, luminescence/OD600 ratio; 300,000 compounds, 0.4% hits; Vibrio harveyi JMH597 AI-2 luminescence/OD600 ratio, 9 h; stronger effect = lower value; strain lacks LuxN and CqsS sensors; 0 = neutral-control median; AID 2094, 2009; activity change, % at 7.5 µM; in the data active = activity change below about -75%, passing the limit was not always enough;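 also: luminescence divided by OD600 gain over 9 h not by final OD600 alone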
Rin1 Abl inh = inhibitors of Rin1-Abl protein binding, primary screen, biochemical, TR-FRET; Tyrosine-protein kinase ABL1 (Homo sapiens) + Ras and Rab interactor 1 (Homo sapiens), …; inhibition, % at 7.35 µM; 360,000 compounds, 0.4% hits; AID 588664, 2011; in the data active = inhibition above about 5%, passing the limit was not always enough
Target sequence (P00519 whole entry, looked up): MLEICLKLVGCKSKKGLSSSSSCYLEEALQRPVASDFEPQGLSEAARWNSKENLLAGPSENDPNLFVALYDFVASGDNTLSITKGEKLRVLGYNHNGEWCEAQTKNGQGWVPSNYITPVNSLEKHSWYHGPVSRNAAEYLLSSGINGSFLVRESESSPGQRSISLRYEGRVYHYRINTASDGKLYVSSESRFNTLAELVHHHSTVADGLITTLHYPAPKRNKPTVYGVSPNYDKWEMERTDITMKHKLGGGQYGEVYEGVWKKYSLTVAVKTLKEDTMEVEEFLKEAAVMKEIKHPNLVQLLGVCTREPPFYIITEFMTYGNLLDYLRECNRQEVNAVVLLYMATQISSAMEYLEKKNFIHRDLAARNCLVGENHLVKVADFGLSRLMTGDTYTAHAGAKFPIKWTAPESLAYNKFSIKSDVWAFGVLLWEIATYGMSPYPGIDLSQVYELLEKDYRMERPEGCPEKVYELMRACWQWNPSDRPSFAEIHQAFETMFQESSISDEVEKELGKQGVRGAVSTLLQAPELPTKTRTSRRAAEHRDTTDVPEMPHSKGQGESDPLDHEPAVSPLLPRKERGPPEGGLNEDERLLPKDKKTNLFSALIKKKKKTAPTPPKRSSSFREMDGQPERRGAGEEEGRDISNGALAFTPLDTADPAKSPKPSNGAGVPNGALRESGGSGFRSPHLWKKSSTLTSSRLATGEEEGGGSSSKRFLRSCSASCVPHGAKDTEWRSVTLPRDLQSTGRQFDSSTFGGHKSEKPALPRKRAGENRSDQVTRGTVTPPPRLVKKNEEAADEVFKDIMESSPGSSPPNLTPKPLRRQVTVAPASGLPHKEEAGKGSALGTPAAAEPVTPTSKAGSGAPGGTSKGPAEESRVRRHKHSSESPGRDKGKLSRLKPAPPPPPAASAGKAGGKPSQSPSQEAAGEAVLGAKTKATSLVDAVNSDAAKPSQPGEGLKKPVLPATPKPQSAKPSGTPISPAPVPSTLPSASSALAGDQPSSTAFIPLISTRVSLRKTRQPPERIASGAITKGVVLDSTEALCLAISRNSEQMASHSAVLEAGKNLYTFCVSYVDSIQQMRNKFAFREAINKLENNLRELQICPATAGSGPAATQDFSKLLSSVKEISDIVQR
Target sequence (Q13671 whole entry, looked up): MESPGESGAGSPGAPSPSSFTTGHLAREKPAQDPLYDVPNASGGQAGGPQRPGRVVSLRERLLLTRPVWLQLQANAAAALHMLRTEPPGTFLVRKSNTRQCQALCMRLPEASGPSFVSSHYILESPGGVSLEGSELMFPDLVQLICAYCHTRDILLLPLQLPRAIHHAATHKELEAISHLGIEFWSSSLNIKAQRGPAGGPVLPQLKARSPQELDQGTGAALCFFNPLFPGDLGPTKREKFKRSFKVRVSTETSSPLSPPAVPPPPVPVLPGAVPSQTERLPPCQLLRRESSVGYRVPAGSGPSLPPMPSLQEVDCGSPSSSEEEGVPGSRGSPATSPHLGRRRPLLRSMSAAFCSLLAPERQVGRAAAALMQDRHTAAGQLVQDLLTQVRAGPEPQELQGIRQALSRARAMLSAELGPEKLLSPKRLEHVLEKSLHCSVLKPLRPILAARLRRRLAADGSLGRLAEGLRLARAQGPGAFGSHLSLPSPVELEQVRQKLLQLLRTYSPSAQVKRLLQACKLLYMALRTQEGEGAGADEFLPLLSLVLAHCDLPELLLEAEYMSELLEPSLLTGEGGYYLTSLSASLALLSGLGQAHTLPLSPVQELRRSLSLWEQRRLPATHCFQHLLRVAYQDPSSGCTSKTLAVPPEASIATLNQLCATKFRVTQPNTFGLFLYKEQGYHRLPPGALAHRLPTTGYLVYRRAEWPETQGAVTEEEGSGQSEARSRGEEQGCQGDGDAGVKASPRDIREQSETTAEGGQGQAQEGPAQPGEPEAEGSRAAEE
sPLA2 confirm = human group III sPLA2 inhibitors, confirmation, biochemical, QFRET, triplicate; inhibition, % at 12.2 µM; shares compounds with sPLA2-III inh; recombinant hGIII-sPLA2, BODIPY PC-A2 QFRET fluorescence; 2,000 compounds, 34% hits;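 active = mean inhibition across triplicates above the hit cutoff set in the earlier primary screen, cut at about 19% in these data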
535nm interf = 535nm fluorescence optical interference, confirmation, artefact control for HGIII-sPLA2 inhibitor project, biochemical, QFRET | shares compounds with sPLA2-III inh | BODIPY FL product fluorescence interference | 2,000 compounds, 8.5% hits | AID 743282, 2014 | inhibition, % at 12.2 µM;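 active = average inhibition above the solvent-only control mean plus 3 SD, cut at about 6% in these data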
535nm interf DR = 535nm fluorescence optical interference, dose response, artefact control for HGIII-sPLA2 inhibitor project, biochemical, QFRET. shares compounds with sPLA2-III inh. BODIPY FL product fluorescence interference, cell-free. IC50, µM. 240 tested, under 10 active. AID 743455, 2014;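 active = IC50 at or below 10 µM; inactive = IC50 above 10 µM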
Each line names hits and unclear results; the compound was inactive in the other large screens (follow-up assays come after a bar, where shown); ! = repeats disagree. Most compounds without a hit are left out; they make up all but 1.5% or so of the library.

COc1ccc(S(=O)(=O)NCCOc2cccc3cccnc23)cc1OC	AI-2 QS mod inconclusive
C[C@@H]1CN([C@@H](C)CO)S(=O)(=O)c2ccc(/C=C/c3ccccc3)cc2O[C@H]1CN(C)C(=O)c1ccc2c(c1)OCO2	none (no result: sPLA2-III inh, AI-2 QS mod, Rin1 Abl inh)
S=c1[nH]nc(-c2cccs2)n1Cc1ccccc1	sPLA2-III inh 20.0 | sPLA2 confirm 20.8 | 535nm interf inactive
CCOC(=O)NC(=O)C(=CNc1ccccc1OC)C(=O)NC(=O)OCC	sPLA2-III inh 20.9 (no result: ARNT TACC3 PPI) | sPLA2 confirm inactive | 535nm interf inactive
C[C@@H]1CCCCO[C@H](CN(C)C(=O)c2ccccc2)[C@H](C)CN([C@@H](C)CO)C(=O)c2cc(NC(=O)NC3CCCCC3)ccc2O1	none (no result: sPLA2-III inh, AI-2 QS mod, Rin1 Abl inh)
O=C1COc2ccc(C(=O)COC(=O)Cc3c(F)cccc3Cl)cc2N1	none (no result: AI-2 QS mod)
O=C(NCCN1CCOCC1)c1cc(Sc2ccccc2Cl)nc2ccccc12	sPLA2-III inh 19.2 (no result: ARNT TACC3 PPI, Rin1 Abl inh) | sPLA2 confirm inactive | 535nm interf inactive
CCCC(=O)Nc1ccc2c(c1)OC[C@@H](C)NC[C@@H](C)[C@@H](OC)CN(C)C2=O	none (no result: sPLA2-III inh, AI-2 QS mod, Rin1 Abl inh)
CC1=NN(c2ccccc2)C(=O)/C1=C/N(C)C	none
S=c1[nH]nc(-c2ccc(Cl)cc2)n1CCCN1CCOCC1	sPLA2-III inh 20.4 | sPLA2 confirm inactive | 535nm interf inactive
COc1ccc(S(=O)(=O)N[C@@H]2CC[C@H](CCn3cc(-c4cccc(F)c4)nn3)O[C@@H]2CO)cc1	none (no result: sPLA2-III inh, AI-2 QS mod, Rin1 Abl inh)
S=c1[nH]cc(-c2ccc(Cl)cc2)n1Cc1ccccc1	sPLA2-III inh 24.3 | sPLA2 confirm inactive | 535nm interf inactive
O=C(C[C@H]1CC[C@@H](NC(=O)Nc2ccc(C(F)(F)F)cc2)[C@@H](CO)O1)NCc1ccccn1	none (no result: sPLA2-III inh, AI-2 QS mod, Rin1 Abl inh)
CN1c2ccc(-c3ccccc3)cc2[C@H]2[C@H](CCN2C(=O)Cc2cccnc2)[C@@H]1CO	none (no result: sPLA2-III inh, AI-2 QS mod, Rin1 Abl inh)
CCn1c(-c2cc3c(C(F)(F)F)nn(C)c3s2)n[nH]c1=S	sPLA2-III inh 20 | sPLA2 confirm 34 | 535nm interf inactive | 535nm interf DR inactive
COC(=O)C[C@@H]1CC[C@@H]2[C@@H](COc3ccc(NC(=O)c4cnccn4)cc3C(=O)N2C)O1	none (no result: sPLA2-III inh, AI-2 QS mod, Rin1 Abl inh)
COc1cccc(-c2cnc3c(c2)C(=O)N([C@H](C)CO)C[C@H](C)[C@@H](CN(C)C(C)=O)O3)c1	none (no result: sPLA2-III inh, AI-2 QS mod, Rin1 Abl inh)
O=c1[nH]c2ccccc2n2c(C(F)(F)F)nnc12	sPLA2-III inh 19.6 | sPLA2 confirm inactive | 535nm interf inactive
O=C(N[C@@H]1CC[C@@H](CCn2cc(C3CC3)nn2)O[C@H]1CO)c1cccnc1	none (no result: sPLA2-III inh, AI-2 QS mod, Rin1 Abl inh)
c1ccc2cc(Cn3ccc4ccc(-c5ccc6cc[nH]c6c5)cc43)ccc2c1	sPLA2-III inh 23.2 (no result: ARNT TACC3 PPI, AI-2 QS mod, Rin1 Abl inh) | sPLA2 confirm inactive | 535nm interf 10.3
COCCn1c(SCC(=O)NCC2CCCO2)nc2c(c1=O)SC(C)C2 (stereo not drawn)	sPLA2-III inh 20 | sPLA2 confirm inactive | 535nm interf inactive
CC(C)CCN1CCC(CN2C(=O)C(=O)NC[C@@H]2CC(C)C)CC1	none (no result: ARNT TACC3 PPI, AI-2 QS mod)
CCCCc1n[nH]c(=S)n1Cc1ccc(Cl)cc1	sPLA2-III inh 19.6 (no result: ARNT TACC3 PPI) | sPLA2 confirm 25.8 | 535nm interf inactive
CN(C)C(=O)OCC1COc2ccccc2O1 (stereo not drawn)	sPLA2-III inh 21 | sPLA2 confirm inactive | 535nm interf inactive
Nc1[nH]c(C(=O)c2ccccc2)c(-c2ccccc2C(F)(F)F)c1C(=O)c1cccs1	sPLA2-III inh 19.8 (no result: ARNT TACC3 PPI, AI-2 QS mod, Rin1 Abl inh) | sPLA2 confirm inactive | 535nm interf inactive
Fc1ccc(NC(=S)NN2CCOCC2)cc1Cl	sPLA2-III inh 25 | sPLA2 confirm inactive | 535nm interf inactive
COC(=O)c1sccc1NC(=S)Nc1cc(C)cc(C)c1	sPLA2-III inh 23 | sPLA2 confirm inactive | 535nm interf inactive
C[C@@H]1CN([C@H](C)CO)C(=O)Cc2cc(NC(=O)CCN3CCOCC3)ccc2O[C@H]1CN(C)Cc1ccccc1	none (no result: sPLA2-III inh, AI-2 QS mod, Rin1 Abl inh)
CC(C)C#Cc1cnc2c(c1)C(=O)N([C@H](C)CO)C[C@@H](C)[C@H](CN(C)Cc1ccccc1F)O2	none (no result: sPLA2-III inh, AI-2 QS mod, Rin1 Abl inh)
CCCCCn1c(=NC(=O)c2cccnc2)c(C#N)cc2c(=O)n3cccc(C)c3nc21	sPLA2-III inh 19.7 | sPLA2 confirm inactive | 535nm interf inactive
CCN(CC)c1ccc(/C=N/NC(=O)c2nnn(-c3nonc3N)c2C(C)C)c(O)c1	sPLA2-III inh 24 | sPLA2 confirm 46 | 535nm interf 7.6
COc1ccc(CN2CCC(C)=CC2C)cc1 (stereo not drawn)	none (no result: sPLA2-III inh, AI-2 QS mod, Rin1 Abl inh)
Cc1cccc(NNC(=S)Nc2c(C)cccc2C)c1	sPLA2-III inh 19.3 | sPLA2 confirm 28.5 | 535nm interf inactive | 535nm interf DR inactive
COc1ccc(C(=O)NC(=S)NNC(=O)c2cccc(C)c2)cc1	sPLA2-III inh 27 (no result: ARNT TACC3 PPI, Rin1 Abl inh) | sPLA2 confirm 38 | 535nm interf inactive | 535nm interf DR inactive
O=C(O)c1cnn2c(-c3ccccc3)ccnc12	none
C[C@H](CO)N1C[C@H](C)[C@@H](CN(C)Cc2ccc(C(=O)Nc3ccccc3N)cc2)Oc2ccc(NS(=O)(=O)c3ccccc3)cc2C1=O	none (no result: sPLA2-III inh, AI-2 QS mod, Rin1 Abl inh)
O=C(Nc1ccccc1)c1nc[nH]c1C(=O)NCc1ccccc1	none (no result: AI-2 QS mod)
CCCCCOc1ccc(CSC(=N)N)cc1[N+](=O)[O-]	sPLA2-III inh 44.5 | sPLA2 confirm 29.6 | 535nm interf inactive | 535nm interf DR inactive
CCn1c(-c2c[nH]c3ccccc23)n[nH]c1=S	sPLA2-III inh 24.0 | sPLA2 confirm inactive | 535nm interf inactive
CCC(C)[C@H](NC(=O)[C@H](Cc1ccccc1)NC(=O)OC(C)(C)C)C(=O)NCc1ccccc1Br (stereo partly drawn)	sPLA2-III inh 20.1 (no result: ARNT TACC3 PPI, AI-2 QS mod, Rin1 Abl inh) | sPLA2 confirm inactive | 535nm interf inactive
CCN(CC)c1ccc(/C=N/NC(=S)NC)c(O)c1	sPLA2-III inh 21, ARNT TACC3 PPI 60 | sPLA2 confirm 37 | 535nm interf inactive | 535nm interf DR inactive
O=C(/C=C/c1cccs1)c1ccc([N+](=O)[O-])cc1	sPLA2-III inh 21 | sPLA2 confirm inactive | 535nm interf inactive
CCCc1n[nH]c(=S)n1Cc1ccco1	sPLA2-III inh 21.7 | sPLA2 confirm inactive | 535nm interf inactive
C[C@H]1CCCCO[C@H](CN(C)C(=O)Nc2ccc(C(F)(F)F)cc2)[C@@H](C)CN([C@@H](C)CO)C(=O)c2cc(NS(C)(=O)=O)ccc2O1	none (no result: sPLA2-III inh, AI-2 QS mod, Rin1 Abl inh)
CN(C)c1ccc(/C=N/NC(N)=S)cc1[N+](=O)[O-]	sPLA2-III inh 21.5 | sPLA2 confirm 20.4 | 535nm interf inactive
CCN(CC)c1ccc(C=NNC(=O)c2cc(-c3ccc(C)c(C)c3)n[nH]2)c(O)c1	sPLA2-III inh 21 (no result: ARNT TACC3 PPI, AI-2 QS mod, Rin1 Abl inh) | sPLA2 confirm 31 | 535nm interf inactive | 535nm interf DR inactive
NC(=S)N/N=C\c1c2ccccc2cc2ccccc12	none (no result: AI-2 QS mod)
Cc1ccc(S(=O)(=O)Nc2ccc3c(c2)CC(=O)N([C@H](C)CO)C[C@@H](C)[C@H](CN(C)C(=O)Nc2ccc(C(F)(F)F)cc2)O3)cc1	none (no result: sPLA2-III inh, AI-2 QS mod, Rin1 Abl inh)
